Measurements: PubChem BioAssay (NCATS)
Results filed as inconclusive are left out. The source made the active and inactive calls. Calls follow the shape of the dose curve; as a rule, active = well fitted curve in the direction sought with a large enough effect; inconclusive = small, poorly fitted or top-dose-only effect, or another doubt; inactive = no such curve, though single readings can be large; an effect the other way counts as inactive or inconclusive.

Experiments:
[1] = biological target: Rap guanine nucleotide exchange factor 3 (Homo sapiens) (UniProt O95398); test: Confirmatory qHTS for antagonist of cAMP-regulated guanine nucleotide exchange factor 3 (EPAC1) (AID 1645880); details: EPAC1 Rap1B-BODIPY-GDP exchange, fluorescence; series mostly up to 115 µM; also: nearly all actives have a fitted effect of over 55% in size; also: potency is read from the fitted curve at half-maximal effect
Sequence of Rap guanine nucleotide exchange factor 3 (Homo sapiens) (O95398 whole entry, looked up): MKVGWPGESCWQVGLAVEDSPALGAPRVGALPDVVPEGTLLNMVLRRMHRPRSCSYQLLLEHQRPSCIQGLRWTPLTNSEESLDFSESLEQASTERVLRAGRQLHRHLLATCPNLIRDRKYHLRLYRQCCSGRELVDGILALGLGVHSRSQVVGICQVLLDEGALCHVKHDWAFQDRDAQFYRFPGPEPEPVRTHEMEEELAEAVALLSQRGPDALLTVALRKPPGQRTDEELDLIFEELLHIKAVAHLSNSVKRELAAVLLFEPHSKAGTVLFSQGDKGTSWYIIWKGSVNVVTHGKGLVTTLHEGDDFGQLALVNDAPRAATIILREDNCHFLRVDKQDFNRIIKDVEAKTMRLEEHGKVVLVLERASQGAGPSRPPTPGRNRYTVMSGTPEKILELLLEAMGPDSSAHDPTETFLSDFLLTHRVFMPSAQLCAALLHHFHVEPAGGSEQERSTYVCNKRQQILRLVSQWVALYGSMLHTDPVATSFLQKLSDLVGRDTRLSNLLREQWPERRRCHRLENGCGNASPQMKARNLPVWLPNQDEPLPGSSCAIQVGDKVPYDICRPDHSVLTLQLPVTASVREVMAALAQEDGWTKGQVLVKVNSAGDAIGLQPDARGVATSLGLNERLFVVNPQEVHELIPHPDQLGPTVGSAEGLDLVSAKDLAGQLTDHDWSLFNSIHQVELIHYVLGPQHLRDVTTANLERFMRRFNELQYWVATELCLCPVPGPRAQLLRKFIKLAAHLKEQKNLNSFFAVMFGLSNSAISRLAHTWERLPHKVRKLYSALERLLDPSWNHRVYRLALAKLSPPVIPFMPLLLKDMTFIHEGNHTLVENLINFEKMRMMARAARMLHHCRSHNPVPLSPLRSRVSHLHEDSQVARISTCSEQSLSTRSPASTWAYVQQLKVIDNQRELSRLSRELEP
How it was run: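 Nucleotide exchange uses 100 nM EPAC1, 250 nM RAP1B-BODIPY-GDP and 50 uM GDP, with compounds in a concentration-titration series. After 5 min at room temperature, fluorescence (480 nm ex/540 nm em) is read every 5 min for 30 min. Data are normalized to control ATA and DMSO.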

[2] = biological target: Rap guanine nucleotide exchange factor 3 (Homo sapiens) (UniProt O95398); test: Confirmatory qHTS for agonist of cAMP-regulated guanine nucleotide exchange factor 3 (EPAC1) (AID 1645881); details: EPAC1 Rap1B BODIPY-GDP exchange fluorescence; series mostly up to 154 µM; also: nearly all actives have a fitted effect of over 75% in size; also: potency is read from the fitted curve at half-maximal effect;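 as to activation: EPAC1 catalysed release of BODIPY-GDP from Rap1B seen as fluorescence loss; 100% = effect of cAMP agonist control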
[3] = biological target: Rap guanine nucleotide exchange factor 4 (Homo sapiens) (UniProt Q8WZA2); test: Confirmatory qHTS for agonist of cAMP-regulated guanine nucleotide exchange factor 4 (EPAC2) (AID 1645884); details: EPAC2 GEF activity, Rap1B-BODIPY-GDP fluorescence; series mostly up to 154 µM;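 also: nucleotide exchange releases bodipy-GDP from Rap1 and this lowers its fluorescence; nearly all actives have a fitted effect of over 65% in size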; also: potency is read from the fitted curve at half-maximal effect; as to activation: % is scaled to controls: 0 for no effect and ±100 for the full control effect
Sequence of Rap guanine nucleotide exchange factor 4 (Homo sapiens) (Q8WZA2 whole entry, looked up): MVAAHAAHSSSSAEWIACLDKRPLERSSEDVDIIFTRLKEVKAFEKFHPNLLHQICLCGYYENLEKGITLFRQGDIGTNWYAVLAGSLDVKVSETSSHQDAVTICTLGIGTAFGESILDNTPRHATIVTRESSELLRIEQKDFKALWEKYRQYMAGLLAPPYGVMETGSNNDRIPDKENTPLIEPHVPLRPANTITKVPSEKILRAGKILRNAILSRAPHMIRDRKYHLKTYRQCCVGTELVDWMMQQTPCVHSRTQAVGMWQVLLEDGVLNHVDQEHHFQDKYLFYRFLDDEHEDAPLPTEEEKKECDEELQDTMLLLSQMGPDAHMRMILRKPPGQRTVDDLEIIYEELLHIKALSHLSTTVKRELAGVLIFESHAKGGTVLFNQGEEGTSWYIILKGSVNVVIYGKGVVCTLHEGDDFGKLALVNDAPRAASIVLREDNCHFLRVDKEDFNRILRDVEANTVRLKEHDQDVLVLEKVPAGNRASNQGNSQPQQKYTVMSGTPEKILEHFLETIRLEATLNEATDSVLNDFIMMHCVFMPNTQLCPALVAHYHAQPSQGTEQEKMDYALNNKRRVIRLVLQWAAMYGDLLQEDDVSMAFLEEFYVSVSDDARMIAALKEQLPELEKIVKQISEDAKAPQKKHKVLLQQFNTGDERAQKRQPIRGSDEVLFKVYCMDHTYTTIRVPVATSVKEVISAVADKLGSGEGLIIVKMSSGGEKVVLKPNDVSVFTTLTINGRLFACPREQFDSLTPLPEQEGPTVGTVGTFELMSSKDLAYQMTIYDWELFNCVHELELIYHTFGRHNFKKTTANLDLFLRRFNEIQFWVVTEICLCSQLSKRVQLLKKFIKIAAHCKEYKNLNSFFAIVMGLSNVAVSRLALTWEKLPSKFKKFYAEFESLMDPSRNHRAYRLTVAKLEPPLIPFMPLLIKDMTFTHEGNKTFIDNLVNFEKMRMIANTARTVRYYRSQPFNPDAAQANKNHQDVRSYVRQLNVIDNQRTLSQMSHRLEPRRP

[4] = biological target: Rap guanine nucleotide exchange factor 4 (Homo sapiens) (UniProt Q8WZA2); test: Confirmatory qHTS for antagonist of cAMP-regulated guanine nucleotide exchange factor 4 (EPAC2) (AID 1645885); details: EPAC2 Rap1B-BODIPY-GDP exchange fluorescence, biochemical; series mostly up to 12.7 µM; also: nearly all actives have a fitted effect of over 25% in size; also: potency is read from the fitted curve at half-maximal effect; as to activity change, negative = inhibition: % is scaled to controls: 0 for no effect and ±100 for the full control effect
[5] = biological target: Rap guanine nucleotide exchange factor 3 (Homo sapiens) (UniProt O95398); test: Counterscreen qHTS for antagonist of cAMP-regulated guanine nucleotide exchange factor 3 (EPAC1) (AID 1645888); details: Rap1B-BODIPY-GDP nucleotide exchange, fluorescence; series mostly up to 154 µM;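 also: fluorescence loss as bound BODIPY-GDP is released from Rap1B; % of control where 0% means no effect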
How it was run: (§1)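 Rap1B–BODIPY-GDP (250 nM) with 50 uM GDP; compounds pin-transferred to 9.74 nM–152 uM final (activator) or from 7.32 nM upwards (inhibitor). Fluorescence Ex/Em 480/540 nm read at 5 and 30 min, then after adding cAMP or buffer, at room temperature.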

[6] = biological target: Rap guanine nucleotide exchange factor 3 (Homo sapiens) (UniProt O95398); test: Counterscreen qHTS for agonist of cAMP-regulated guanine nucleotide exchange factor 3 (EPAC1) (AID 1645889); details: EPAC1 Rap1B-BODIPY-GDP exchange, fluorescence; series mostly up to 154 µM; also: nearly all actives have a fitted effect of over 40% in size; also: potency is read from the fitted curve at half-maximal effect; as to activation: % of control where 0% means no effect
How it was run: as §1

C=CCNC(=O)C1CC1(c1cccc(C)c1)c1cccc(C)c1 (stereo not drawn)
inactive: Potency [1] | Potency [2] | Potency [3] | Potency [4] | Potency [5] | Potency [6]

CC(=O)Nc1ccc(Nc2nc3ccccc3nc2NS(=O)(=O)c2ccc(Cl)c([N+](=O)[O-])c2)cc1
inactive: Potency [2] | activation [3] -3.97% [at 17.1 µM, percent relative to cAMP agonist control] | Potency [4] | activity change, negative = inhibition [5] -36.3% [at 30.8 µM] | activation [6] 21.8% [at 30.8 µM]
active: Potency [1] 50.1 µM

CN[C@@H](CO)C(=O)NC[C@H]1O[C@@H](n2cnc3c(N)ncnc32)[C@H](O)[C@@H]1O
inactive: Potency [1] | Potency [2] | Potency [3] | Potency [4] | Potency [5] | Potency [6]

CCOc1ccc(/C=C/C(=O)c2cc(Br)ccc(=O)c2O)cc1
active: Potency [1] 33.8 µM
inactive: Potency [2] | Potency [3] | Potency [4] | Potency [5] | Potency [6]

CCCCOC(=O)CSc1nnc(-c2ccc(Cl)cc2Cl)o1
inactive: Potency [1] | Potency [2] | activation [3] 5.42% [at 17.1 µM, percent relative to cAMP agonist control] | Potency [4] | activity change, negative = inhibition [5] -4.49% [at 30.8 µM] | activation [6] 14.1% [at 30.8 µM]

COc1ccc(/C=C(/NC(=O)c2ccccc2)C(=O)N/N=C/c2ccncc2)c(OC)c1
inactive: Potency [1] | Potency [2] | activation [3] 2.49% [at 17.1 µM, percent relative to cAMP agonist control] | Potency [4] | activity change, negative = inhibition [5] 28.5% [at 30.8 µM] | activation [6] 12.1% [at 30.8 µM]

CCCCNC(=O)c1ccc2nc(-c3ccco3)c(-c3ccco3)nc2c1
active: Potency [1] 7.94 µM
inactive: Potency [2] | activation [3] 3.07% [at 17.1 µM, percent relative to cAMP agonist control] | Potency [4] | activity change, negative = inhibition [5] -2.83% [at 30.8 µM] | activation [6] 11.8% [at 30.8 µM]

COC(=O)CSc1nc2c(c(=O)n(C)c(=O)n2C)n1CCCc1ccccc1
inactive: Potency [1] | Potency [2] | activation [3] 4.31% [at 17.1 µM, percent relative to cAMP agonist control] | Potency [4] | activity change, negative = inhibition [5] -3.64% [at 30.8 µM] | activation [6] 0.96% [at 30.8 µM]

O=C(O)c1ccc(N/N=C/c2ccc3c(c2)OCO3)cc1
active: Potency [4] 33.8 µM
inactive: Potency [1] | Potency [2] | Potency [3] | Potency [5] | Potency [6]

CCCCN(C(=O)CSCC(=O)Nc1ccc(C)cc1)c1c(N)n(CCCC)c(=O)[nH]c1=O
inactive: Potency [1] | Potency [2] | activation [3] 4% [at 17.1 µM, percent relative to cAMP agonist control] | Potency [4] | activity change, negative = inhibition [5] -21.2% [at 30.8 µM] | activation [6] 6.23% [at 30.8 µM]

COC(=O)c1cc(OC)nc2ccc(Br)cc12
inactive: Potency [1] | Potency [2] | Potency [3] | Potency [4] | Potency [5] | Potency [6]

CCCCNC(=O)Cn1nc(N2CCN(c3ccccc3OC)CC2)ccc1=O
inactive: Potency [1] | Potency [2] | Potency [3] | Potency [4] | Potency [5] | Potency [6]

Cc1cc(C)c2nc(C)cc(Nc3ccc(C(=O)NCCO)cc3)c2c1
inactive: Potency [1] | Potency [2] | Potency [3] | Potency [4] | Potency [5] | Potency [6]

O=C1Nc2c(Cl)cc(Cl)cc2C1=O
active: Potency [6] 31.6 µM
inactive: Potency [1] | Potency [2] | Potency [3] | Potency [4] | Potency [5]

CN1C(=O)/C(=C\c2ccc(N(C)C)cc2)OC1=S
active: Potency [6] 15.8 µM
inactive: Potency [1] | Potency [2] | Potency [3] | Potency [4] | Potency [5]

Nc1ncnc2c1nc(Br)n2[C@@H]1O[C@@H]2COP(=O)(O)O[C@H]2[C@H]1O
inactive: Potency [4] | Potency [5] | Potency [6]
active: Potency [1] 5.36 µM | Potency [2] 7.08 µM | Potency [3] 2.24 µM

COc1cccc2c(N/N=C/c3ccco3)cc(C)nc12
inactive: Potency [1] | Potency [2] | Potency [3] | Potency [4] | Potency [5] | Potency [6]

COc1ccc(C(C#N)=Cc2cccc(OC)c2OC)cc1
active: Potency [4] 16.9 µM
inactive: Potency [1] | Potency [2] | Potency [3] | Potency [5] | Potency [6]

CN(C)c1ccccc1C(=O)N1CCCC(C(=O)c2ccc3ccccc3c2)C1 (stereo not drawn)
inactive: Potency [1] | Potency [2] | activation [3] 10.4% [at 17.1 µM, percent relative to cAMP agonist control] | Potency [4] | activity change, negative = inhibition [5] -1.02% [at 30.8 µM] | activation [6] 21.4% [at 30.8 µM]

CC1CCCCC1NC(=O)COC(=O)c1c2c(nc3ccccc13)/C(=C/c1ccco1)CC2 (stereo not drawn)
inactive: Potency [2] | Potency [3] | Potency [4] | Potency [5] | Potency [6]
active: Potency [1] 75.7 µM

O=C(c1ccc(Br)o1)N1CCN(c2ccc3nnc(-c4ccc(F)cc4)n3n2)CC1
inactive: Potency [1] | Potency [2] | activation [3] -1.27% [at 17.1 µM, percent relative to cAMP agonist control] | Potency [4] | activity change, negative = inhibition [5] -4.8% [at 30.8 µM] | activation [6] 25.2% [at 30.8 µM]

COc1ccc(N2CCN(C(=O)c3sc4nc(-c5ccc(F)cc5)cn4c3C)CC2)cc1
inactive: Potency [1] | Potency [2] | Potency [3] | Potency [4] | Potency [5] | Potency [6]

Cc1cc2nc3c(=O)n(CCc4ccccc4)c(=O)[nH]c3nc2cc1N
inactive: Potency [2] | activation [3] 3.45% [at 17.1 µM, percent relative to cAMP agonist control] | Potency [4] | activity change, negative = inhibition [5] -6.16% [at 30.8 µM] | activation [6] 15.2% [at 30.8 µM]
active: Potency [1] 12.6 µM

O=C(CN(c1ccc(Cl)c(C(F)(F)F)c1)S(=O)(=O)c1ccccc1)N1CCc2ccccc2C1
inactive: Potency [1] | Potency [2] | Potency [3] | Potency [4] | Potency [5] | Potency [6]

CSCCC(NC(=O)c1ccc(Cl)cc1)C(=O)OCC(=O)NCc1ccco1 (stereo not drawn)
inactive: Potency [1] | Potency [2] | activation [3] 0.694% [at 17.1 µM, percent relative to cAMP agonist control] | Potency [4] | activity change, negative = inhibition [5] -13% [at 30.8 µM] | activation [6] -1.33% [at 30.8 µM]

C=CC(=C)CC(NC)c1ccccc1 (stereo not drawn)
active: Potency [4] 84.9 µM
inactive: Potency [1] | Potency [2] | Potency [3] | Potency [5] | Potency [6]

COCCNC(=O)CS(=O)Cc1nc(-c2ccc(Cl)cc2)oc1C (stereo not drawn)
inactive: Potency [1] | Potency [2] | activation [3] 3.09% [at 17.1 µM, percent relative to cAMP agonist control] | Potency [4] | activity change, negative = inhibition [5] 7.48% [at 30.8 µM] | activation [6] 14.9% [at 30.8 µM]

O=c1oc(-c2ccccc2)c(-c2ccccc2)c2ccccc12
inactive: Potency [1] | Potency [2] | Potency [3] | Potency [4] | Potency [5] | Potency [6]

O=C(CCC1CCCC1)Nc1ccc([N+](=O)[O-])cn1
inactive: Potency [1] | Potency [2] | Potency [3] | Potency [4] | Potency [5] | Potency [6]

O=C(c1ccc2c(c1)N(Cc1ccccc1)CCS2)N1CCCCC1
inactive: Potency [1] | Potency [2] | Potency [3] | Potency [4] | Potency [5] | Potency [6]

c1ccc(-n2nnnc2-n2ccnc2)cc1
inactive: Potency [1] | Potency [2] | Potency [3] | Potency [4] | Potency [5] | Potency [6]

CCCOc1ccccc1Cn1c(=O)oc2ccccc21
inactive: Potency [1] | Potency [2] | Potency [3] | Potency [5] | Potency [6]
active: Potency [4] 9.53 µM

CC1CCCCC1Nc1nc2ccc(Cl)cc2n2cnnc12 (stereo not drawn)
inactive: Potency [1] | Potency [2] | Potency [3] | Potency [4] | Potency [5] | Potency [6]

COc1ccccc1OCCCSc1nc(-c2ccc(C(C)(C)C)cc2)nc2cc(=O)[nH]n12
inactive: Potency [2] | Potency [3] | Potency [4] | Potency [5] | Potency [6]
active: Potency [1] 67.5 µM

CCCC[C@@H]1CNC(=O)C(=O)N1CCc1cccc(F)c1
inactive: Potency [1] | Potency [2] | activation [3] 9.22% [at 17.1 µM, percent relative to cAMP agonist control] | Potency [4] | activity change, negative = inhibition [5] -3.55% [at 30.8 µM] | activation [6] -0.443% [at 30.8 µM]

CC(Sc1ccccc1)C(=O)NNC(=O)c1csc(N2CCOCC2)n1 (stereo not drawn)
inactive: Potency [1] | Potency [2] | activation [3] 4.98% [at 17.1 µM, percent relative to cAMP agonist control] | Potency [4] | activity change, negative = inhibition [5] 1.84% [at 30.8 µM] | activation [6] 28.3% [at 30.8 µM]

CN1/C(=C\C=C(/C#N)C(=O)Nc2ccccc2F)C(C)(C)c2ccccc21
active: Potency [2] 100 µM | Potency [3] 100 µM | Potency [6] 14.1 µM
inactive: Potency [1] | Potency [4] | Potency [5]

CCOC(=O)C1CCN(C(=O)c2cccc(S(=O)(=O)N(CC)c3ccccc3)c2)CC1
inactive: Potency [1] | Potency [2] | Potency [3] | Potency [4] | Potency [5] | Potency [6]
